# Screening results as filed in PubChem BioAssay.
# A488 autofl – A488 region autofluorescence | compound autofluorescence, A488 spectral region, dye equivalency; Compound Type: qHTS ECL - MLSMR | max dye equivalency, M | 59,000 tested, 0.1% active
#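 Compounds pin-transferred into 100 mM Tris buffer, pH 8.0, incubated 15 min at room temperature, then imaged with 480 nm excitation/540 nm emission filters. Fluorescence converted to Alexa 488 dye-equivalent concentration via an on-plate six-point A488 standard curve.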
# TexasRed autofl – compound fluoresces in the Texas Red spectral region. AID 587. Compound fluorescence, Texas Red channel, 547/618 nm; active compounds read high. max dye-equivalent concentration, M. 59,000 tested, 0.06% active; in the data active means max dye-equivalent concentration above about 10 nM; inconclusive means between about 1.1 nM and that limit
#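 Pin-transferred compounds and Texas Red standards go into 100 mM Tris buffer, pH 8.0. After 15 min at room temperature, plates are imaged with 547/618 nm filters. Each value is a dye-equivalent concentration derived from the per-plate dye curve.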
# Fluorescein fluor – compound autofluorescence in fluorescein spectral region | max fluorescein-equivalent concentration, M | AID 593 | Compound autofluorescence, 480/540 nm, fluorescein-equivalent; active compounds read high | 59,000 tested, 0.91% active; in the data active means max fluorescein-equivalent concentration above about 10 nM; inconclusive means between about 1.1 nM and that limit
#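 Autofluorescence profiling; 100 mM Tris, pH 8.0; incubation 15 min at RT; ex/em 480/540 nm; result as fluorescein-equivalent concentration.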
# Resorufin fluor – compounds fluorescent in resorufin spectral region; max dye-equivalent concentration, M; AID 588; Compound fluorescence, resorufin region 547/598 nm, buffer; active compounds read high; 59,000 tested, 0.04% active
#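 Tris 100 mM pH 8.0; compound added, 15 min RT; CCD imager read, ex 547 nm/em 598 nm; signal normalized to resorufin standard curve (six concentrations per plate) as dye-equivalent concentration.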
# A647 fluor – compound autofluorescence in A647 spectral region. Compound fluorescence, A647 channel (570/671 nm), Tris buffer. 59,000 tested, under 10 active. max dye-equivalent concentration, M;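 further: values scaled relative to a standard on each plate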
#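 Fluorescence read (570 nm ex, 671 nm em) after 15 min RT incubation of compounds in 100 mM Tris buffer, pH 8.0; values expressed as dye-equivalent concentration against a six-point A647 standard series on each plate.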
# Rhodamine fluor – compound autofluorescence in rhodamine spectral region | AID 594 | 59,000 tested, 0.05% active | Rhodamine-region fluorescence, 547/598 nm, Tris buffer; active compounds read high | max dye-equivalent concentration, M; in the data active means max dye-equivalent concentration above about 11 nM; inconclusive means between about 1.1 nM and that limit
#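 Intensities are converted to rhodamine-equivalent concentration using a six-point rhodamine standard on each plate. Compounds sit 15 min at room temperature in 100 mM Tris buffer, pH 8.0; read uses the 547/598 nm excitation/emission pair.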
# Starred values were filed as active, the others as inactive; i = inactive; ? = inconclusive; ! = not confirmed by another sample. Hits are enriched below; roughly 0.96% of the tested compounds scored in any of these assays. Unless noted, how the calls were made is not given here.
SMILES,A488 autofl,TexasRed autofl,Fluorescein fluor,Resorufin fluor,A647 fluor,Rhodamine fluor
Cc1cc2nc3c(=O)[nH]c(=O)nc-3n(CC(O)C(O)C(O)CO)c2cc1C (configuration not stated),3.12e-08M*,i,7.8e-07M*,?,1e-09,?
Cc1cccc(-c2c3c(=O)n(C)c(=O)n(C)c3c3cccnn23)c1,i,i,1.06e-08M*,i,1e-09,i
C=Cc1c(C)c2cc3[nH]c(cc4nc(cc5nc(cc1[nH]2)C(C)=C5CCC(=O)O)C(CCC(=O)O)=C4C)c(C)c3C=C,i,1.01e-08M*,?,i,7.58e-08,i
FC(F)(F)c1ccccc1-c1ccc2ncnc(NCc3cccs3)c2c1,i,i,?,i,3e-08,i
COCCn1c(=O)c(-c2ccc(OC)cc2)nc2cnc(OCc3ccccc3)nc21,i,i,i,i,1.48e-08,i
O=C(c1cc(C(F)(F)F)cc(C(F)(F)F)c1)N1CCC2(CC1)CCN(c1ccccn1)CC2,i,i,i,i,1.8e-09,i
O=C1C=CC(=O)c2c1ccc1c2ccc2ccccc21,i,i,?,i,9.2e-09,i
COc1ccc2c(c1)[n+]([O-])c(/C(C)=N/NC(N)=S)c(C)[n+]2[O-],i,?,?,i,1e-09,i
C=CCOC(=O)C(C#N)c1nc2ccccc2nc1N1CCN(Cc2ccccc2)CC1 (configuration not stated),i,?,?,i,1e-09,i
C=CCn1c(O)c(CN2CCN(Cc3ccccc3)CC2)c(C)c(C#N)c1=O,i,i,2.14e-08M*,i,1e-09,i
COc1cccc(Cn2c(=O)c(-c3ccc(Cl)cc3)nc3cnc(N4CCOCC4)nc32)c1,i,i,i,i,2.8e-09,i
OC[C@@H]1NC[C@@H](O)[C@@H](O)[C@H]1O,i,i,i,i,1e-09,i
Cc1ccc(C(C)C)c(OCC(O)CN2CCOCC2)c1 (configuration not stated),i,i,?,i,2.4e-09,i
C[C@H](NCCN(C)C)[C@@H]1CCC2C3CCc4cc(O)ccc4[C@H]3CCC21C (some centres not stated),i,i,i,i,1e-09,i
CCN1CC2=C(OC(N)=C(C#N)C2c2ccccc2)/C(=C\c2ccccc2)C1 (configuration not stated),i,i,i,i,1e-09,i
O=C1c2ccccc2-c2onc3ccc(NCCCn4ccnc4)c1c23,2.61e-07M*,1.38e-07M*,4.57e-06M*,6.55e-07M*,5.07e-08,6.22e-07M*
CC(=O)[C@H]1CC[C@@H]2[C@]1(C)CC=C1[C@]23C=C[C@]2(C[C@H](O)CC[C@@]12C)[C@H](C(=O)O)[C@@H]3C(=O)O,i,i,?,i,1e-09,i
CCOn1c(=O)c(-c2ccc(OC)cc2)[n+]([O-])c2ccccc21,i,i,i,i,1e-09,i
CC(C)c1nnc(NC(=O)CCC(=O)NCc2ccc3c(c2)OCO3)s1,?,i,1.28e-07M*,i,2.2e-09,i
Cc1c(C2Nc3ccccc3NC3=C2C(=O)CC(C)(C)C3)cnn1C (configuration not stated),i,i,1.11e-08M*!,i,6.8e-09,i
NC[C@@H]1O[C@@H](O[C@H]2[C@@H](O)[C@H](O[C@@H]3[C@H](O)[C@H](N)C[C@H](N)[C@H]3O[C@@H]3O[C@@H](CO)[C@H](O)[C@H](O)[C@@H]3N)O[C@H]2CO)[C@H](N)[C@H](O)[C@@H]1O,i,?,i,i,8.5e-09,i
O=C1NC(=O)[C@@H]2C3c4ccccc4C=CN3[C@H](C(=O)c3cccs3)[C@H]12 (some centres not stated),i,i,2.37e-08M*,i,1.4e-09,i
O=c1[nH]c2[nH]c(=S)[nH]c(=S)c2[nH]1,i,i,i,i,1e-09,i
COc1[nH]c(/N=C/c2ccccc2)c(C#N)c1C#N,?,?,3.58e-08M*,?,8e-09,?
CC[C@@]12CCCN3CCc4c(n(c5ccccc45)C(=O)C1)[C@H]32,i,i,1.2e-08M*!,i,1e-09,i
